# From PubChem BioAssay AID686978 (National Center for Advancing Translational Sciences (NCATS), 2013)
# Among all 420,000 compounds or so, about 64,000 (15%) were called active. Another 27% or so got no clear call; they are omitted. These entries were drawn from the full list. Unmarked numbers belong to inactive results. The call rests on the fitted dose curve; in most records, active means well fitted inhibition curve with a large enough effect; inconclusive means small, poorly fitted or top-dose-only effect; inactive means flat fitted curve, though single readings scatter.
# Experiment: qHTS for Inhibitors of human tyrosyl-DNA phosphodiesterase 1 (TDP1): qHTS in cells in absence of CPT; further: nearly all actives have a fitted effect of over 55% in size
# Conditions: DT40 Tdp1-/- hTDP1 cells, no CPT, ATP luminescence, 48 h; activity change, negative = growth inhibition: at 46.2 µM (top of the series)
# Method in brief: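 Growth kinetics read by CellTiter-Glo luminescence after ≥48 hr at 37 °C. Cells: DT40 Tdp1-/- stably carrying human TDP1, 400 per well, compound exposure in the absence of CPT (DMSO vehicle).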
# On the % scale 0 is the no-effect control and ±100 the full control effect; potency means the concentration at half of the fitted maximal effect.
Compound,"activity change, negative = growth inhibition [%]",Potency
CCCN(CCC)c1ccc(C(O)c2nnc(-c3ccccc3)o2)cc1 (stereo unspecified),-2.41,
Cc1cccc(C)c1NC(=O)C(c1ccccc1)N1CC(=O)Nc2ccccc21 (stereo unspecified),-13.2,
COc1ccccc1N(CC(=O)Nc1c(C)n(C)n(-c2ccccc2)c1=O)S(=O)(=O)c1ccccc1,-2.53,
O=C1[C@@H]2C(c3cccnc3)=NO[C@@H]2C(=O)N1c1ccc(Cl)cc1Cl,-44.3,
COc1ccc(C(CC(=O)Nc2ccc(C)cc2)NC(=O)C(F)(F)F)cc1 (stereo unspecified),-1.65,
CCOc1ccc(C(=O)COC(=O)c2ccc(-n3cnnn3)cc2)cc1,7.34,
COC(C(=O)Nc1ccc(S(=O)(=O)Nc2ccc(C)c(C)c2)cc1)c1ccccc1 (stereo unspecified),,14.6 µM (active)
O=C(CNC1CCCCC1)NCC1(c2ccccc2)CCCC1,,23.1 µM (active)
Cc1c(Cl)cccc1NC(=O)CC1SC(=NCC2CCCO2)NC1=O (stereo unspecified),-9.62,
Cc1ccc(-c2nnn(CC(=O)N(CCO)C(C(=O)NC(C)(C)C)c3ccncc3)n2)cc1 (stereo unspecified),4.49,
CC(=O)c1ccc2c(ccc3ccccc32)c1,-26.8,
Cc1c(NS(=O)(=O)c2ccc(Cl)cc2)c(=O)n(-c2ccccc2)n1C,-6.89,
Cn1c(N)cc(=O)n(C)c1=S,-14,
CCNC(=O)C1(C)CCCN(C(=O)c2ccc3ccccc3n2)C1 (stereo unspecified),-3.43,
Cn1c(=O)c2c(nc(NCCc3ccccc3)n2Cc2ccccc2)n(C)c1=O,,4.11 µM (active)
COc1ccccc1-n1c(-c2cc(-c3ccco3)[nH]n2)n[nH]c1=S,-5.33,
CC(=O)Nc1cncc(-c2ccccc2CO)n1,0.247,
CC(=O)Nc1ccc(NC(=O)c2sc3nc4c(c(-c5ccc(C)cc5)c3c2N)CCC4)cc1,-9.97,
CCOC(=O)c1cn(CC)c2cc(F)c(F)cc2c1=O,-3.3,
O=c1oc2ccccc2cc1-c1csc(Nc2ccc(O)cc2)n1,,8.2 µM (active)
COC(=O)c1cc(C(=O)OCC(=O)Nc2cc(C)on2)cc([N+](=O)[O-])c1,0.11,
COc1ccccc1C(=O)Nc1ccc(OCc2nnc3c4ccccc4c(C)nn23)cc1,,13 µM (active)
C/C(=C\C(=O)c1ccccc1)Nc1cccc(O)c1,-19.5,

Compound,"activity change, negative = growth inhibition [%]",Potency
Cc1ccc(C(=O)N/C(=C\c2ccc(F)cc2)C(=O)NCCN2CCOCC2)cc1,-6.92,
Cc1cc(C)c2nc(-c3cccnc3)cc(C(=O)Nc3ccc(S(=O)(=O)Nc4onc(C)c4C)cc3)c2c1,-22.7,
CCOc1ccc(-c2cc(C(=O)N/N=C/c3ccc(O)cc3)c3ccccc3n2)cc1,,0.651 µM (active)
COc1ccc(-c2nc(Cn3c(=O)cc(C)c4c(C)nn(-c5ccccc5)c43)c(C)o2)c(OC)c1,,20.6 µM (active)
O=C(CN1CCN(C(=O)c2ccco2)CC1)Nc1ccc2c(c1)OCO2,4.43,
COc1ccc(NC(=O)c2cc(-c3cc(OC)c(OC)c(OC)c3)nc3ccccc23)c(OC)c1,,8.2 µM (active)
Cc1ccc(-c2nnn(CC(=O)N(Cc3ccco3)C(C(=O)NC(C)(C)C)c3ccncc3)n2)o1 (stereo unspecified),5.93,
COc1ccc(CC(NC(C)=O)C(=O)N2CCN(C(=O)Nc3cccc(Cl)c3)CC2)cc1OC (stereo unspecified),-22.7,
CC(=O)Nc1ccn(Cc2c(F)cccc2Cl)n1,-21.4,
COc1ccc(-n2ncc3c2CC(C)(C)CC3NC(=O)CCc2c(C)nn(C)c2C)cc1 (stereo unspecified),-3.17,
CC(=O)c1ccc(NC(=O)COc2ccccc2-c2nc(-c3ccccc3)no2)cc1,-10.5,
COc1cc(CCC(=O)OCC(=O)Nc2cccc(S(N)(=O)=O)c2)cc(OC)c1OC,-0.764,
Cn1c(=O)c2c(SCC(=O)NCC3CCCO3)nc(-c3ccccc3F)nc2n(C)c1=O (stereo unspecified),-26.5,
COc1cc2c(cc1OC)CN(CC(=O)Nc1ccc(F)cc1)CC2,-8.18,
Cn1cc(Cl)c(C(=O)NNC(=S)Nc2cccc(Cl)c2)n1,9.94,
COc1ccc(C(=O)OCC(=O)Nc2cc(C)on2)cc1F,0.457,
O=C(Nc1ccnn1C1CCN(C/C=C/c2ccc(F)cc2)CC1)C1CCCC1,-24.1,
CCOC(=O)c1ccccc1CN1C(=O)c2ccccc2S1(=O)=O,-23.2,
CCOc1ccc(-n2c(O)c(/C=N/Nc3nnc(C)c(=O)[nH]3)c3ccccc3c2=O)cc1,,0.92 µM (active)
CCOC(=O)c1sc(=S)n(-c2cccc(OC)c2)c1N,,11.2 µM (active)
Cc1ccsc1C1C(C#N)=C(N)OC2=C1C(=O)CC(C)C2 (stereo unspecified),11.3,
Cc1ccc(C)c(NC(=O)NNC(=O)c2ccc3ccccc3c2O)c1,-26.2,
COC(=O)c1c(NC(=O)C(=O)N2CCCCC2)sc2c1CC(C)(C)OC2,0.589,

Compound,"activity change, negative = growth inhibition [%]",Potency
CC(=O)NCC(=O)N(Cc1ccco1)C1(C(=O)NC2CCCC2)CCCCC1,-4.34,
NC(=O)C1=C[C@@H](c2ccc3c(c2)OCO3)C[C@@H](OCCCCO)O1,2.17,
CC(=O)Nc1cccc(C(=O)OCC(=O)c2ccc3c(c2)OCO3)c1,-25.7,
CCCC(=O)Nc1ccc(C(=O)N/N=C/c2ccc[nH]2)cc1,-23.6,
Nc1nc(C23CC4CC(CC(C4)C2)C3)cs1,-15.4,
Cc1ccccc1CS(=O)(=O)CC1(O)CCN(C(=O)c2cccc(C(F)(F)F)c2)CC1,-6.73,
O=S(=O)(c1ccc(Cl)s1)N1CCC2(CC1)OCCO2,-12.2,
COc1ccc(/C=N/NC(=O)c2cc(-c3cccc(C)c3)nc3ccccc23)cc1O,,2.31 µM (active)
COc1ccc(OC)c(NC(=O)Cc2cccs2)c1,-10.7,
Cc1cc(C)c2oc(C(=O)Nc3ccc(S(=O)(=O)Nc4nccc(C)n4)cc3)cc(=O)c2c1,-26,
CC(=O)NC(Cc1ccccc1)C(=O)NC1CCN(c2ncccc2[N+](=O)[O-])CC1 (stereo unspecified),8.39,
COc1ccc(-c2nc3n(c2Br)CCC3)cc1,-21.5,
CCOC(=O)c1sc2nc(C)nc(Nc3ccc(OC)c(OC)c3)c2c1C,-6.11,
CC1=NNC(=O)C1CCC(=O)N/N=C\c1ccc(Cl)c(Cl)c1 (stereo unspecified),1.92,
COc1ccc(CNCCCNCc2ccc(OC)c(OC)c2)cc1OC,-14.4,
Fc1ccc(N2CCN(Cc3cnc(Oc4ccc(Br)cc4)s3)CC2)cc1,-18.2,
CC(C)C[C@H](NC(=O)NCCc1ccc(Cl)cc1)C(=O)O,3.73,
Cc1noc(C)c1C(=O)Nc1ccccn1,1.03,
Cc1nc2ccccc2c(C(=O)O)c1-c1ccccn1,14.2,
CC(Sc1nc2ccccc2c(=O)n1Cc1ccco1)C(=O)c1ccccc1 (stereo unspecified),-5.11,
O=C(COc1nsnc1N1CCOCC1)Nc1ccccc1Cl,1.23,
Cc1cc(C(=O)Nc2cccc(C(F)(F)F)c2)c2c(C)nn(-c3cccc(F)c3)c2n1,,23.1 µM (active)
Cc1noc(C)c1C(=O)NC(C)c1ccc2c(c1)OCO2 (stereo unspecified),-10.6,

Compound,"activity change, negative = growth inhibition [%]",Potency
COc1ccc(S(=O)(=O)N2CCN(C(=O)NC3CCCCC3)CC2)cc1,-16.4,
COC(=O)Nc1ccc(S(=O)(=O)N2CCN(CCN3C(=O)C4C5C=CC(C5)C4C3=O)CC2)cc1 (stereo unspecified),-6.58,
Cc1ccc(S(=O)(=O)NCCCn2ccnc2)cc1C(=O)NC(C)C,-5.17,
COc1ccc(-c2cc(C(=O)N(C)Cc3ccccc3)c3ccccc3n2)cc1,,14.6 µM (active)
COC(=O)c1cc(C(=O)CSc2nc(C)cc(C)n2)ccc1O,-0.488,
O=C(COC(=O)C12CC3CC(CC(C3)C1)C2)NCc1ccco1,-3.59,
O=C(CSc1nnnn1-c1ccccc1)NCc1ccco1,-4.79,
COc1ccc(C(C)(O)c2nc(-c3ccc(C)c(C)c3)cs2)cc1 (stereo unspecified),,18.4 µM (active)
Cc1n[nH]c(=O)c2c(NC(=O)CSc3cc(Cl)ccc3Cl)oc(C)c12,7.52,
O=C(Nn1cc(C(=O)N2CCN(c3ccccc3F)CC2)c2ccccc2c1=O)c1cnccn1,,13 µM (active)
COc1ccc(C(=O)NC(=O)CSc2nnc(-c3ccco3)n2-c2ccccc2)cc1,-8.95,
O=C(O)c1ccn(COc2ccc(Br)cc2)n1,-11.4,
N#CCCn1c(=O)c(-c2cc(F)cc(F)c2)nc2cnc(Oc3ccccc3)nc21,-15.8,
COc1ccc2[nH]cc(CCNc3cc(-c4ccccc4CN(C)C)ncn3)c2c1,-17.5,
CSCCC(Nc1ccc(S(=O)(=O)N2CCOCC2)cc1[N+](=O)[O-])C(=O)OCC(=O)N(C(C)C)C(C)C (stereo unspecified),-4.59,
CN(C)c1cccc2ccccc12,-21.3,
COc1ccc(C2C(=O)N(C3CCCCCC3)CC(=O)N2CCc2ccc(Cl)cc2)cc1OC (stereo unspecified),,23.1 µM (active)
CCCN(CCC)C(=O)C1CCCN(c2ncnc3c2nc2n3CCCCC2)C1 (stereo unspecified),,20.6 µM (active)
Cc1ccc2[nH]c(=O)c(CC=C(Cl)Cl)c(C)c2c1,,inactive
O=C(COc1ccc(Cl)cc1)NC(=S)Nc1ccccc1N1CCOCC1,-2.65,
CCCSC1=C(C#N)C(c2ccccc2C)C(C(=O)OC)C(=O)N1 (stereo unspecified),-11.8,
CCc1nc2c(OCC(N)=O)cccn2c1N(C)C(=O)c1ccc(OC)cc1,-5.74,
c1ccc(CNCc2ccc(CNCc3ccccc3)cc2)cc1,,10.3 µM (active)

Compound,"activity change, negative = growth inhibition [%]",Potency
CCCCC[C@@H]1C=C(C(=O)OCC)[C@H](c2ccccc2)N1S(=O)(=O)c1ccc(C)cc1,,10.3 µM (active)
Cc1ccn2c(=O)c(C(=O)NCCC3=CCCCC3)c(O)nc2c1,,20.6 µM (active)
N#C/C(=C\c1cccc(F)c1)c1nc(-c2cc3c(ccc4ccccc43)oc2=O)cs1,-10,
c1ccc2cc3[nH]c(CN4CCCCC4)nc3cc2c1,-10.7,
O=C(NN1C(=O)C2C3C=CC(O3)C2C1=O)c1ccncc1 (stereo unspecified),3.7,
CC[C@H](C)[C@@H](C(=O)N1CCNCC1)n1cc([C@@H](N)Cc2ccc(O)cc2)nn1,-10.6,
CSc1ccc(Cl)c(C(=O)OCC(=O)N2CC(C)OC(C)C2)c1 (stereo unspecified),7.32,
CN(C(=O)CSc1nnc(C2CC2)n1C)C1CCCc2ccccc21 (stereo unspecified),6.04,
COc1ccc(C(=O)Nc2ccnn2C2CCN(Cc3ccncc3)CC2)cc1,-9.39,
CC(C)[C@@H](NC(=O)OC(C)(C)C)C(=O)NCC1CCC(C(=O)N[C@@H](Cc2ccccc2)C(=O)O)CC1 (stereo partly specified),-10.5,
CCOC(=O)C(NC(=O)CC(C)C)(Nc1sc2c(c1C(N)=O)CCCC2)C(F)(F)F (stereo unspecified),-25.5,
Cc1ccc(CNC(=O)Cn2cnc(S(=O)(=O)N3CCCCC3)c2)o1,-18.7,
CN(c1ccc(OCC(=O)O)cc1)S(=O)(=O)c1ccc2ccccc2c1,-8.74,
COCCNC(=O)c1ccc2c(c1)N=C(C)c1cc(C)ccc1S2,,0.461 µM (active)
Cc1ccc(C(=O)N2CC(=O)Nc3ccccc32)o1,0.857,
O=C(NC1CCc2ccccc21)C12CN(Cc3ccccc3)CC1C(c1cccc([N+](=O)[O-])c1)=NO2 (stereo unspecified),-28.8,
CN(c1ccccc1)S(=O)(=O)c1ccc(C(=O)N2CCN(c3ccccc3Cl)CC2)cc1,,20.6 µM (active)
O=C(NCc1ccc(F)cc1)C1CCC(CNc2c(N3CCOCC3)c(=O)c2=O)CC1 (stereo unspecified),17.8,
O=C(Cn1c(-c2cscn2)nc2ccccc21)Nc1ccc(Cl)cc1,,20.6 µM (active)
